# Bioassay records (PubChem)
# LDHA inh – inhibitors of human lactate dehydrogenase A; hit rate 0.15% among 480,000; purified LDHA, NADH/diaphorase-resazurin fluorescence; hits give low values; activity change, % (values are at about 110 or 230 µM); P00338; in the data active = activity change below about -30%; inconclusive = mostly about -25% to -30%;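 note: plate controls were DMSO wells for no effect and wells without enzyme for full effect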
#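 LDH5 2 nM; NADH 0.06 mM, pyruvate 0.2 mM; 200 mM Tris pH 7.4, EDTA, Tween-20; 5 min RT. Detection: diaphorase 0.133 mg/mL + resazurin 37 µM, fluorescence ex540/em590 at 0 and 20 min; normalized to enzyme-free and DMSO wells.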
# a7 integrin act – activators of alpha7 integrin expression for muscular dystrophy; alpha7betagal myoblasts, beta-gal FDG fluorescence, 48 h; Potency, µM (highest dose often 38.3 µM), inactives show at the highest dose activation, hits mostly activators; hit rate 0.064% among 350,000;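 note: potency is the fitted concentration of half-maximal effect; 100% = response of the positive control SU9516; nearly all actives have a fitted effect of over 60% in size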
#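 Alpha7betagal+/- myoblasts (passage 13) were plated 16-24 hr, then exposed to compounds (1:260 dilution of DMSO stock) for 48 hours at 37C. After MPER lysis, β-galactosidase reporter activity was read as FDG fluorescence (ex 480/em 540) after 30 minutes.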
# TrxR1 substrate – substrates of rat thioredoxin reductase 1 | O89049 | purified TrxR1 substrate turnover, NADPH consumption readout | Potency, µM (series often up to 114 µM), for the others: top-dose activity change, negative = substrate turnover | hit rate 0.01% among 390,000 | AID 588456; note: potency is the fitted concentration of half-maximal effect; nearly all actives have a fitted effect of over 50% in size
#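 Rat TrxR1, dispensed at 90 nM, was prereduced with 400 uM NADPH (final) for 5 min at ~22 deg C, then incubated with compound 15 min before 400 uM selenite. A first-read NADPH fluorescence drop versus no-compound background flagged substrates.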
# GALK inh – inhibitors of human galactokinase; Potency, µM (top dose mostly 57.5 µM), for inactives: at the highest dose activity change, negative = inhibition, most hits filed as inhibitors; hit rate 0.007% among 270,000; P51570; Purified GALK, Kinase-Glo residual ATP luminescence; note: potency is the fitted concentration of half-maximal effect
# Target sequence (P51570 whole entry, looked up): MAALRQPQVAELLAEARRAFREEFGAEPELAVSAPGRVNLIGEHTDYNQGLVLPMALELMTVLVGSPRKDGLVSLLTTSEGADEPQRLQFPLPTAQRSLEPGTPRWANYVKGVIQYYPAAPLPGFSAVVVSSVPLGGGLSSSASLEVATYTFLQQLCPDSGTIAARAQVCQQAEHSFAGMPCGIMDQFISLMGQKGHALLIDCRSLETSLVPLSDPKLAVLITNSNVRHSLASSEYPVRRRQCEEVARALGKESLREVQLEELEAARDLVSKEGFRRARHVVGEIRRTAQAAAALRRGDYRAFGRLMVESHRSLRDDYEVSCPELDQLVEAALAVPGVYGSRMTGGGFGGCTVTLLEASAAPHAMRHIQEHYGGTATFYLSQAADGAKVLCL
#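 Kinase-Glo Plus luminescence measured ATP left after a 1 h room-temperature reaction. The reaction used 5 nM GALK, 100 uM galactose and 35 uM ATP at pH 8.0 (20 mM HEPES, 5 mM MgCl2, 60 mM NaCl, 1 mM DTT, 0.01% BSA).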
# PI4K2A block – inhibitors of human PI4K2A | AID 1346378 | Q9BTU6 | purified PI4K2A, ADP-Glo luminescence, 1 h; hits give low values | activity change, negative = inhibition, % at 76.9 µM | hit rate 0.13% among 420,000; in the data active = activity change below about -50%; inconclusive = mostly about -30% to -49%;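 note: -100% = wells without enzyme as full effect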
#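 Compounds are screened against recombinant PI4K2A using PI as substrate and ATP, the latter dispensed at 300 microM. Reactions run one hour at ambient temperature before ADP-Glo detection; full inhibition defined by wells lacking enzyme.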
# rTrxR1 inhibitor – inhibitors of rat thioredoxin reductase 1. AID 588453. O89049. hit rate 1% among 390,000. recombinant rTrxR1, NADPH fluorescence consumption, selenite substrate. Potency, µM (series often up to 114 µM), without a hit: at the top dose activity change, negative = inhibition, usual class: inhibitors; note: potency is the fitted concentration of half-maximal effect; nearly all actives have a fitted effect of over 65% in size
#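 Rat TrxR1 (90 nM in the dispensed reagent) was pre-reduced with 400 uM NADPH for 5 min at room temperature, then incubated with compound for 15 min. After 400 uM selenite was added, NADPH fluorescence (Ex 340/Em 450 nm) was followed for 8 min.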
# Numbers without * were called inactive; ? = inconclusive; · = no result shown; [ ] = remark or other dose. The list is not random: actives were taken first. Their share in the collection is about 1.1%. Unless noted, calls come from the whole dose curve; as a rule, active = well fitted curve in the direction sought with a large enough effect; inconclusive = small, poorly fitted or top-dose-only effect, or another doubt; inactive = no such curve, though single readings can be large; an effect the other way counts as inactive or inconclusive. Unless noted, % is set by controls: 0 for no effect and ±100 for the full control effect.
SMILES,LDHA inh,a7 integrin act,TrxR1 substrate,GALK inh,PI4K2A block,rTrxR1 inhibitor
CS(=O)(=O)c1ccc(S(=O)CC(=O)OCc2ccccc2)c([N+](=O)[O-])c1 (stereo unspecified),31.9,-71.1%,6.1%[57.1 µM],-1.2%,-13.3,2.82µM*
Cc1coc2c1c(C)cc1oc(=O)c(Cc3ccccc3)c(C)c12,-4.3,-14.0%,23.4%,0.7%,-84.2*,16.4%
NS(=O)(=O)c1ccc(NC(=O)/C=C/c2ccco2)cc1,-18.8,18.5%,-13.8%,-2.7%,-8.6,17.8µM*
Cc1ccc2c(c1)c(=O)c1c3n2CCN(C(=O)CCl)C3CC1 (stereo unspecified),19.5,0.0%,13.8%[57.1 µM],-3.3%,?,14.1µM*
O=C(/C=C/c1ccc([N+](=O)[O-])cc1)NCc1cccnc1,-0.4,15.9%,-8.6%,-0.3%,-1.9,-15.7%
COc1ccc(-n2cccc2/C=C/[N+](=O)[O-])cc1,13.4,-20.1%,2.7%,·,-12.1,10µM*
COc1ccccc1NC(=O)CC1C(=O)Nc2ccccc2N1C(=O)c1ccc(C)cc1 (stereo unspecified),1.7,·,·,·,·,·
CCNc1ccc(Br)cc(C(=O)/C=C/c2ccc3c(c2)OCO3)c1=O,19.8,-46.1%,-5.0%,-1.5%,-13.5,7.94µM*
N#CC(C#N)=Cc1ccc(NC(=O)c2ccc(Br)cc2)cc1,-13.4,5.2%,4.0%,-1.1%,17.2,12.6µM*
O=C(Nc1ccc(Cl)cc1N1CCOCC1)C1CCCCC1,-4.8,7.08µM*,4.4%,4.7%,-3.3,17.8%
CN(CCO)c1cc(N2CCCCC2)c2nonc2c1[N+](=O)[O-],24.0,20.5%,-17.5%,2.8%,-0.3,44.7µM*
CN(CCO)c1cc(N2CCC3(CC2)OCCO3)c2nonc2c1[N+](=O)[O-],0.4,16.0%,-32.7%,1.3%,-5.0,28.2µM*
Cc1ccsc1C=Nc1ccc(O)cc1,31.4,-49.7%,?,-0.3%,-59.3*,56.2µM*
COc1ccccc1NC(c1cccnc1)c1ccc2cccnc2c1O (stereo unspecified),9.9,-34.5%,-6.2%,0.6%,-1.3,0.708µM*
CCCCc1cc(=O)oc2cc(C)c(CN3CCCC3)c(O)c12,10.7,36.0%,-6.6%,-1.1%,-17.3,?
Cc1ccnc(NC(c2cc(C)ccc2O)c2ccc3cccnc3c2O)c1 (stereo unspecified),13.0,·,3.0%,·,-6.4,5.01µM*
CC(=O)OCCCNc1cc(Sc2nc3ccccc3s2)c2nonc2c1[N+](=O)[O-],27.2,12.2%,-2.5%,-3.1%,-10.4,0.316µM*
O=C(CN1CCN(C(c2ccccc2)c2ccccc2)CC1)N1CCOCC1,-14.8,-36.2%,7.7%,-2.7%,-3.5,3.6%
Cc1cc(CNC(=O)C2CCCN2C(=O)OC(C)(C)C)ccc1F (stereo unspecified),-2.6,·,·,·,·,·
Cc1nn(-c2ccccc2)c2nc(-c3ccncc3)cc(C(=O)NCc3ccco3)c12,6.2,-17.9%,0.8%,0.4%,-21.0,50.1µM*
O=C(/C=C/c1cc(O)ccc1Br)c1ccc(Cl)cc1Cl,0.8,·,·,·,·,·
O=[N+]([O-])c1ccc(/C=N/Nc2nc(N3CCCC3)nc(N3CCCC3)n2)o1,4.6,-10.1%,9.8%,-0.4%,-2.5,-59.1%[57.1 µM]
O=C(O)CCCCCN1C(=O)/C(=C\c2ccc(-c3ccc(Cl)cc3)o2)SC1=S,-0.5,-16.4%,-4.3%,·,-0.1,-3.0%
C1=Cc2ccccc2/C1=C\c1ccc(/C=C2\C=Cc3ccccc32)cc1,0.2,·,-4.4%,·,·,-4.0%
COc1cc(/C=C(/C#N)C(=O)Nc2cccc(C(F)(F)F)c2)ccc1OC(F)F,0.3,·,·,·,·,·
SMILES,LDHA inh,a7 integrin act,TrxR1 substrate,GALK inh,PI4K2A block,rTrxR1 inhibitor
COCCSc1ccccc1C(=O)Nc1cc(C)cc(C)c1,-0.9,4.47µM*,-0.8%,4.6%,0.4,25.6%
CCN1CCOC(=O)C1CC(=O)Nc1ccc(Br)cc1 (stereo unspecified),0.1,·,6.6%[11.4 µM],·,3.8,70.8µM*
Cc1ccc(NC(=O)c2nc(S(=O)(=O)Cc3ccc(F)cc3)ncc2Cl)cc1C,1.7,·,7.7%,·,14.0,2.82µM*
O=C(/C=C/c1ccco1)NCC1COc2ccccc2O1 (stereo unspecified),-0.5,-9.6%,0.5%,-1.9%,-2.8,15.8µM*
CC1=CC(=O)C(C(C)C)=C/C1=N/OC(=O)c1cccc([N+](=O)[O-])c1,6.5,-47.4%,7.0%,0.3%,-4.3,12.6µM*
O=C(NCCS(=O)(=O)c1ccc(Br)cc1)c1ccc(Cl)cc1,-12.2,0.0%,-7.6%,-1.0%,-6.0,-3.8%
Cc1ccc(Sc2c([N+](=O)[O-])c(=O)n(C)c3ccccc23)cc1,-8.2,7.5%,1.2%,-5.4%,-9.2,2µM*
CCc1ccccc1N(C(C)=O)c1nc(COc2ccccc2C(N)=O)cs1,-30.1*,·,·,·,·,·
COc1ccc(NC(=O)CN(C)CC(=O)c2[nH]c(C)c(C(C)=O)c2C)cc1,0.6,-19.3%,-1.2%,·,11.3,-14.6%
Cc1ccc(C(=O)NC(=S)Nc2ccc(S(=O)(=O)N3CCN(C)CC3)cc2)cc1,-2.4,-8.0%,-9.0%,·,1.2,50.1µM*
CCCCOc1ccc(NC(=O)CC)c2cccnc12,35.5,·,·,·,·,·
Cc1c(Cl)cnc(NC(=O)COC(=O)/C=C/c2ccco2)c1Cl,1.6,-6.4%,0.4%,·,-19.5,15.8µM*
COC(=O)c1ccc(COC(=O)c2cc(F)c(F)cc2Cl)cc1,2.6,·,·,·,·,·
O=C(O)c1cnc[nH]1,-1.2,·,·,·,·,·
O=[N+]([O-])c1ccccc1S(=O)(=O)N1CCN(C2CCN(Cc3ccccc3)CC2)CC1,-33.7*,-10.4%,-0.7%,8.0%,-4.9,2.2%
CCCOC(=O)c1cccc(Nc2nc(C(=O)OCC)nc3ccccc23)c1,0.7,·,-5.4%,·,-1.6,-1.3%
Cc1cccc(N(Cc2ccccc2)C(=O)CCl)c1,0.7,-63.6%,-11.4%[57.1 µM],2.4%,20.1,8.91µM*
O=C(/C=C\Nc1ccc2c(c1)OCO2)c1ccccn1,2.6,7.9%,24.5%,10.5%,-54.6*,30.5%
COc1ccc(COCC(O)CNC(=O)CC(C)C)cc1 (stereo unspecified),2.6,·,·,·,·,·
Cc1nn(-c2ccccn2)c2nc(-c3cccs3)cc(C(=O)NCc3ccco3)c12,1.6,13.0%,145.2%,0.0%,-7.2,-18.2%
O=C(CC(Cl)(Cl)Cl)N1CCN(/[N+]([O-])=N/Oc2ccc([N+](=O)[O-])cc2[N+](=O)[O-])CC1,4.3,·,-2.3%,·,·,?
Cc1ccc(NC(=O)NC2OC(=O)c3ccccc32)cc1 (stereo unspecified),-5.6,5.6%,-0.2%[11.4 µM],·,-0.5,-11.4%[11.4 µM]
